Test in all cases: DAPPL (digital affinity profiling via proximity ligation, sequencing); 10 mM Tris-HCl pH 7.5, 50 mM NaCl, 1 mM DTT, 4% glycerol, room temperature, 30 min; GST-TFs on glutathione beads, 16-mer random dsDNA library, 0.1% formaldehyde crosslink after washing; high values mean tight binding
The target in experiment [1] is T1, FEV (Homo sapiens, UniProt Q99581 1-238).
T1 sequence: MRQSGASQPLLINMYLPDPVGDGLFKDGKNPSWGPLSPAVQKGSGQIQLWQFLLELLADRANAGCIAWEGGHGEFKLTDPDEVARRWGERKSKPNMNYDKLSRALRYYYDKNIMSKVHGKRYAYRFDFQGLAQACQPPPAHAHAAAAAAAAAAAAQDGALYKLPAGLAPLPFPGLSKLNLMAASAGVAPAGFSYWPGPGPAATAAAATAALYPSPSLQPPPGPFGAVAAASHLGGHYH
Particulars: protein: recombinant; tags: N-terminal GST; dsDNA, one strand shown. The gist of the method:
(§1)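 Yeast served to express human transcription factors as GST fusions, which were then captured on glutathione beads and labelled with DNA barcodes. Pooled with a tag-only sample, they were incubated with 200 nmole of a 16-mer random double-stranded DNA library for 30 min at room temperature in Tris/NaCl/DTT/glycerol buffer, washed, crosslinked with 0.1% formaldehyde, ligated by proximity, amplified by PCR and sequenced. Dividing each hexamer's read frequency for a factor by its frequency for the tag-only sample gives the binding signal.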

For experiment [2], the target named is ETV5 (Homo sapiens, UniProt P41161 1-510). Particulars: protein: recombinant; tags: N-terminal GST; dsDNA, one strand shown. The gist of the method: as §1
Experiment [3] concerns the target HSF1 (Homo sapiens, UniProt Q00613 1-529). Particulars: protein: recombinant; tags: N-terminal GST; chain copies: 3; dsDNA, one strand shown. The gist of the method: as §1
The target of experiment [4] is T2, SPIC (Homo sapiens, UniProt Q8N5J4 1-248).
T2 sequence: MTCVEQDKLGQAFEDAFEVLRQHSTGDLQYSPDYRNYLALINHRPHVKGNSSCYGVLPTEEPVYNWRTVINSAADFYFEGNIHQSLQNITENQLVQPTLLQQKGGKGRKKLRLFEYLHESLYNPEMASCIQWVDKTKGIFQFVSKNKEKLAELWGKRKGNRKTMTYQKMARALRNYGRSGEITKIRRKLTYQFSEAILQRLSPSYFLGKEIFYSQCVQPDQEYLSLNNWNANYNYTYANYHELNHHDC
The note with it: protein: recombinant; tags: N-terminal GST; dsDNA, one strand shown. In short, it runs like this: as §1

The target of experiment [5] is ELF4 (Homo sapiens, UniProt Q99607 1-663). The note with it: protein: recombinant; tags: N-terminal GST; dsDNA, one strand shown. In short, it runs like this: as §1
Experiment [6] deals with T3, ELK4 (Homo sapiens, UniProt P28324-2 1-405).
T3 sequence: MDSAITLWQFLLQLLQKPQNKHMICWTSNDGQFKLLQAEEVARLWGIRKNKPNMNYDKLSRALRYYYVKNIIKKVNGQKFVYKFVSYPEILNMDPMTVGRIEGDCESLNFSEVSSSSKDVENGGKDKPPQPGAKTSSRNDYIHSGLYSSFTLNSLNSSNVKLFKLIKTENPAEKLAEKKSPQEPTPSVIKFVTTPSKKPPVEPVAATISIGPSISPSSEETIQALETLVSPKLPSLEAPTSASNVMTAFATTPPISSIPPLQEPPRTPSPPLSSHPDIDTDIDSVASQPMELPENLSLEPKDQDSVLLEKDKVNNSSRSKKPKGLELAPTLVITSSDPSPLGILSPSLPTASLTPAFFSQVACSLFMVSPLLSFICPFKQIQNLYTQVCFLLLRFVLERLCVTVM
The note with it: protein: recombinant; tags: N-terminal GST; dsDNA, one strand shown. In short, it runs like this: as §1

The target in experiment [7] is T4, ETV2 (Homo sapiens, UniProt O00321 1-342).
T4 sequence: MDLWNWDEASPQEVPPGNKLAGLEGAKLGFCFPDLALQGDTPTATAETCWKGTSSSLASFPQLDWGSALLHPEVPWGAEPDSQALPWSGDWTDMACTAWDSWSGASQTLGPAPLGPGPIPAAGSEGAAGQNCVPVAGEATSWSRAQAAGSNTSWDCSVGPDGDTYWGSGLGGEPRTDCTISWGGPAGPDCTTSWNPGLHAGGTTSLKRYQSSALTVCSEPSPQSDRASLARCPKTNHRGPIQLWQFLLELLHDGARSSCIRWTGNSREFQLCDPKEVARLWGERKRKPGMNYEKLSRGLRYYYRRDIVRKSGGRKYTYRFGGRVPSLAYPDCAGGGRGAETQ
Particulars: protein: recombinant; tags: N-terminal GST; dsDNA, one strand shown. The gist of the method:
as §1

The target of experiment [8] is T5, ELF3 (Homo sapiens, UniProt P78545 1-371).
T5 sequence: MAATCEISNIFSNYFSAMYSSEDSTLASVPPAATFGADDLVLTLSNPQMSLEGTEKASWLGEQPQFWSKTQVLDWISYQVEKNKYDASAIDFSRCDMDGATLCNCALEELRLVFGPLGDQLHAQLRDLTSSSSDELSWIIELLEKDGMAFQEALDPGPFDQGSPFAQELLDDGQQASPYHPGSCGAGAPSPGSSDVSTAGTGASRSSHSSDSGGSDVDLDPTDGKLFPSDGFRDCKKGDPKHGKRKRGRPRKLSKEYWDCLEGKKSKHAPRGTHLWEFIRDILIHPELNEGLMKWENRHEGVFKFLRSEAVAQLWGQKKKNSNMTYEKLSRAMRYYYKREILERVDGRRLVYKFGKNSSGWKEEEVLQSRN
Particulars: protein: recombinant; tags: N-terminal GST; dsDNA, one strand shown. The gist of the method:
as §1

The target of experiment [9] is CRX (Homo sapiens, UniProt O43186 1-299). The note with it: protein: recombinant; tags: N-terminal GST; dsDNA, one strand shown. In short, it runs like this: as §1
Experiment [10] addresses ETV1 (Homo sapiens, UniProt P50549 1-477). The note with it: protein: recombinant; tags: N-terminal GST; dsDNA, one strand shown. The gist of the method:
as §1

Sequence of ETV1 (P50549 whole entry): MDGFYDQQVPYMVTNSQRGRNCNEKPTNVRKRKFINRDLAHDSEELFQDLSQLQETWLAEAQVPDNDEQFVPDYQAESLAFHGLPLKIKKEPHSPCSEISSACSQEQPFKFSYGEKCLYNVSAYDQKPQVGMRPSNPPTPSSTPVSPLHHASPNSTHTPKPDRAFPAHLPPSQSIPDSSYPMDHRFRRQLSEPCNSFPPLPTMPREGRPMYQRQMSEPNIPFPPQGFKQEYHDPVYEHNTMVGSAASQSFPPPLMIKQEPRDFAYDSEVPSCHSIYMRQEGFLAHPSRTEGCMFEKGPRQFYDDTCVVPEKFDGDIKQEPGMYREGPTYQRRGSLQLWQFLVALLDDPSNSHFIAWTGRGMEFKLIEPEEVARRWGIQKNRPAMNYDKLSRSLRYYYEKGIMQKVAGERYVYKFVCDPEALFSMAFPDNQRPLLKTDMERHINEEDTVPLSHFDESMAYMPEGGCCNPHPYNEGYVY
Sequence of ETV5 (P41161 whole entry): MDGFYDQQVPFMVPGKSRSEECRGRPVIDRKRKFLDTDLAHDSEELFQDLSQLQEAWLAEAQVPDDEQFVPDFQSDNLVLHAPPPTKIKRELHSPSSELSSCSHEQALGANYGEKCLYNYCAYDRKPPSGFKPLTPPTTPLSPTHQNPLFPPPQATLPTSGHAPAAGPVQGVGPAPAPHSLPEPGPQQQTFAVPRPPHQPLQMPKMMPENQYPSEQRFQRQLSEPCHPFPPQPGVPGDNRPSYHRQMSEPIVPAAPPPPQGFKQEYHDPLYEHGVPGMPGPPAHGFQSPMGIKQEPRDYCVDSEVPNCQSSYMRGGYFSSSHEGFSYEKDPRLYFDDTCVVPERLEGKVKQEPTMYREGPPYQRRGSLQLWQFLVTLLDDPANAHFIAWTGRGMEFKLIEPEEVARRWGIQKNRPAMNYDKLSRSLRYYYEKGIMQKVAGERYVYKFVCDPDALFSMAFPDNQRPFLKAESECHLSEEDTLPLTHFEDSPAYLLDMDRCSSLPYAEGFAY
Sequence of HSF1 (Q00613 whole entry): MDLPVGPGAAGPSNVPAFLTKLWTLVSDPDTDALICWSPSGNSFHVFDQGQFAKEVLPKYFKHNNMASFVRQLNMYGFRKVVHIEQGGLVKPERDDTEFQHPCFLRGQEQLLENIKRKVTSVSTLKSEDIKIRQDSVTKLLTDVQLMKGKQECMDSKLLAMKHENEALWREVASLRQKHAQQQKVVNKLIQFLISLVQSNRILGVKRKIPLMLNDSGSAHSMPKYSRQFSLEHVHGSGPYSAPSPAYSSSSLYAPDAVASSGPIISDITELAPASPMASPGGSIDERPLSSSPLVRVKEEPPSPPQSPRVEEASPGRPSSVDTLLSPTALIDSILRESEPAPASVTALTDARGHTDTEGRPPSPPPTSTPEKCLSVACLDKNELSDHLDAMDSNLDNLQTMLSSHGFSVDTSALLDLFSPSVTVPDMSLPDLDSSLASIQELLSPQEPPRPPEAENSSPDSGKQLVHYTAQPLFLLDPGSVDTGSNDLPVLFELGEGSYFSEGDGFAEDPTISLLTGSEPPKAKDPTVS
Sequence of CRX (O43186 whole entry): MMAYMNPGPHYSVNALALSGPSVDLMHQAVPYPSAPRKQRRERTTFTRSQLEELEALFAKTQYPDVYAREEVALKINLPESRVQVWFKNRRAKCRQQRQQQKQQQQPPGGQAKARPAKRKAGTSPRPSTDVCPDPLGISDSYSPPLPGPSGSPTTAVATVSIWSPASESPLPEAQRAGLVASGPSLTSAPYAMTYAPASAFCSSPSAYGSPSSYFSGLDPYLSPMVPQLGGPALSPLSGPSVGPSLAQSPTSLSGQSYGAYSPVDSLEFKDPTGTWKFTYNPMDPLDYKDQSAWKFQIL
Sequence of ELF4 (Q99607 whole entry): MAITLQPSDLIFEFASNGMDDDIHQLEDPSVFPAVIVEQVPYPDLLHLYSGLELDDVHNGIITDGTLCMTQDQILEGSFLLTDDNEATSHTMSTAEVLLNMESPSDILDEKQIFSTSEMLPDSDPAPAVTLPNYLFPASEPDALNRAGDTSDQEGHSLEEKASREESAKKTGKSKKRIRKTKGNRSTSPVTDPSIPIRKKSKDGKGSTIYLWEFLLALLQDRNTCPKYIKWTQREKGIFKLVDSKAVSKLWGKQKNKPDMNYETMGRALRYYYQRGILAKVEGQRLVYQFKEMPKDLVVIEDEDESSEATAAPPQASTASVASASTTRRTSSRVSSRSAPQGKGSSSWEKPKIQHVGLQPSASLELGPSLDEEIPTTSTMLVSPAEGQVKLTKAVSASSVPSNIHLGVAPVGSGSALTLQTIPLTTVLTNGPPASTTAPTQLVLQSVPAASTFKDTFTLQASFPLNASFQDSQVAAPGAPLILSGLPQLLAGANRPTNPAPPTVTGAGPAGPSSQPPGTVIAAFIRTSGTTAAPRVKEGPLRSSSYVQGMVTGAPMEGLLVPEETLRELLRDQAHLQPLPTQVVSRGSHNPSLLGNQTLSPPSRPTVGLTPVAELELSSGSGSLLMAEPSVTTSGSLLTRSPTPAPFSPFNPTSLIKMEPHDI

In the case of CTACCA, the binding signal is 1.14 fold enrichment (6-mer frequency, TF over GST control) in experiment [1]; 1.2 fold enrichment (6-mer frequency, TF over GST control) in experiment [2]; 1.24 fold enrichment (6-mer frequency, TF over GST control) in experiment [3]; 1.14 fold enrichment (6-mer frequency, TF over GST control) in [4]; 1.39 fold enrichment (6-mer frequency, TF over GST control) in [5]; 1.24 fold enrichment (6-mer frequency, TF over GST control) in experiment [6]. In addition, the binding signal in experiment [7] is 1.1 fold enrichment (6-mer frequency, TF over GST control); in [8], 1.17 fold enrichment (6-mer frequency, TF over GST control); in [9], 1.09 fold enrichment (6-mer frequency, TF over GST control); in experiment [10] it was 1.27 fold enrichment (6-mer frequency, TF over GST control).
As to ACCCAT, the binding signal in [1] was 1.17 fold enrichment (6-mer frequency, TF over GST control); in experiment [2], 1.25 fold enrichment (6-mer frequency, TF over GST control); in experiment [3], 1.05 fold enrichment (6-mer frequency, TF over GST control); in experiment [4] it was 1.15 fold enrichment (6-mer frequency, TF over GST control); in [5] it was 1.25 fold enrichment (6-mer frequency, TF over GST control); in experiment [6], 1.17 fold enrichment (6-mer frequency, TF over GST control). Besides, the binding signal is 1.18 fold enrichment (6-mer frequency, TF over GST control) in experiment [7]; 1.23 fold enrichment (6-mer frequency, TF over GST control) in experiment [8]; 1.06 fold enrichment (6-mer frequency, TF over GST control) in experiment [9]; 1.19 fold enrichment (6-mer frequency, TF over GST control) in [10].
For TTTCAG, the binding signal in experiment [1] was 1.3 fold enrichment (6-mer frequency, TF over GST control); in [2], 1.28 fold enrichment (6-mer frequency, TF over GST control); in experiment [3], 1.3 fold enrichment (6-mer frequency, TF over GST control); in experiment [4], 1.14 fold enrichment (6-mer frequency, TF over GST control); in experiment [5] it was 1.33 fold enrichment (6-mer frequency, TF over GST control); in [6] it was 1.38 fold enrichment (6-mer frequency, TF over GST control). Besides, the binding signal was 1.43 fold enrichment (6-mer frequency, TF over GST control) in experiment [7]; 1.24 fold enrichment (6-mer frequency, TF over GST control) in experiment [8]; 1.31 fold enrichment (6-mer frequency, TF over GST control) in experiment [9]; 1.39 fold enrichment (6-mer frequency, TF over GST control) in [10].
Turning to ATTTTG, the binding signal in [1] was 1.15 fold enrichment (6-mer frequency, TF over GST control); in [2], 1.28 fold enrichment (6-mer frequency, TF over GST control); in experiment [3] it was 1.28 fold enrichment (6-mer frequency, TF over GST control); in experiment [4] it was 1.09 fold enrichment (6-mer frequency, TF over GST control); in experiment [5] it was 1.25 fold enrichment (6-mer frequency, TF over GST control); in experiment [6], 1.31 fold enrichment (6-mer frequency, TF over GST control). The binding signal is 1.33 fold enrichment (6-mer frequency, TF over GST control) in experiment [7]; 1.31 fold enrichment (6-mer frequency, TF over GST control) in experiment [8]; 1.32 fold enrichment (6-mer frequency, TF over GST control) in experiment [9]; 1.31 fold enrichment (6-mer frequency, TF over GST control) in [10].
As for CCCGAA, the binding signal in experiment [1] is 1.37 fold enrichment (6-mer frequency, TF over GST control); in [2], 1.36 fold enrichment (6-mer frequency, TF over GST control); in experiment [3], 2.56 fold enrichment (6-mer frequency, TF over GST control); in experiment [4], 1.45 fold enrichment (6-mer frequency, TF over GST control); in experiment [5], 1.37 fold enrichment (6-mer frequency, TF over GST control); in experiment [6], 1.34 fold enrichment (6-mer frequency, TF over GST control). The binding signal in experiment [7] was 1.29 fold enrichment (6-mer frequency, TF over GST control); in [8], 1.47 fold enrichment (6-mer frequency, TF over GST control); in experiment [9], 1.61 fold enrichment (6-mer frequency, TF over GST control); in experiment [10], 1.29 fold enrichment (6-mer frequency, TF over GST control).
In the case of ACTCAA, the binding signal was 1.23 fold enrichment (6-mer frequency, TF over GST control) in experiment [1]; 1.16 fold enrichment (6-mer frequency, TF over GST control) in experiment [2]; 1.07 fold enrichment (6-mer frequency, TF over GST control) in experiment [3]; 1.17 fold enrichment (6-mer frequency, TF over GST control) in [4]; 1.16 fold enrichment (6-mer frequency, TF over GST control) in experiment [5]; 1.18 fold enrichment (6-mer frequency, TF over GST control) in experiment [6]. Also, the binding signal in experiment [7] is 1.15 fold enrichment (6-mer frequency, TF over GST control); in experiment [8], 1.12 fold enrichment (6-mer frequency, TF over GST control); in experiment [9] it was 1.12 fold enrichment (6-mer frequency, TF over GST control); in experiment [10], 1.15 fold enrichment (6-mer frequency, TF over GST control).
Regarding AACCCC, the binding signal is 1.24 fold enrichment (6-mer frequency, TF over GST control) in [1]; 1.14 fold enrichment (6-mer frequency, TF over GST control) in experiment [2]; 1.03 fold enrichment (6-mer frequency, TF over GST control) in experiment [3]; 1.33 fold enrichment (6-mer frequency, TF over GST control) in experiment [4]; 1.29 fold enrichment (6-mer frequency, TF over GST control) in experiment [5]; 1.36 fold enrichment (6-mer frequency, TF over GST control) in experiment [6]. Further, the binding signal is 1.18 fold enrichment (6-mer frequency, TF over GST control) in [7]; 1.22 fold enrichment (6-mer frequency, TF over GST control) in experiment [8]; 1.21 fold enrichment (6-mer frequency, TF over GST control) in experiment [9]; 1.08 fold enrichment (6-mer frequency, TF over GST control) in [10].
